# High-throughput results from PubChem.
# Chronic BCR inh – chronic active BCR signaling inhibition | ABC-DLBCL IkBa-CBG/CBR reporter, luminescence ratio, 4 h | Potency, µM (series often up to 46.1 µM), without a hit: top-dose activity change, negative = inhibition, usual class: inhibitors | 0.05% of 340,000 active | AID 493014; active = well fitted inhibition curve with a large enough effect in the signal ratio, with a control signal flat, not every such curve was filed as active; inconclusive = small, poorly fitted or top-dose-only effect, or effect the other way, or a change in a side signal; the % refers to the signal ratio;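 also: plate controls were basal doxycycline-induced cells for no effect and cells given 10 µM MG132 for full effect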
#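 Concentration-response series (up to 46 uM) were applied to TMD8 dual-reporter cells for 4 h at 37C with doxycycline. Green/red ratio, after filter-overlap correction, defined %Activity; red signal alone was normalised to basal cells and zero luminescence.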
# PGK inhibitor – T. brucei PGK inhibition | Potency, µM (titrated, usually from 57.5 µM), for the others: at the top dose activity change, negative = inhibition, most hits filed as inhibitors | 0.043% of 380,000 active | PGK/GAPDH coupled, Kinase-Glo luminescence, 60 min | P07378; also: % is scaled to controls: 0 for no effect and ±100 for the full control effect; nearly all actives have a fitted effect of over 60% in size
#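 Recombinant glycosomal PGK reaction used 1,3-bisphosphoglycerate generated in-well by GAPDH (100nM final) in 100mM TEA pH 7.6, 5mM MgCl2, 0.01% Tween-20. After 60 minutes at room temperature, ATP was read by Kinase-Glo Plus luminescence end-point.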
# USP2a block – USP2a (human) protease inhibition; O75604; Potency, µM (titrated, usually from 38.3 µM), for inactives: at the top dose activity change, negative = inhibition, most hits filed as inhibitors; 0.01% of 330,000 active; USP2 core, Ub-CHOP2 coupled fluorogenic reporter, 485/531;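 also: plate controls were DMSO wells for no effect and full inhibition by NEM control for full effect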
# Target sequence (O75604 whole entry, looked up): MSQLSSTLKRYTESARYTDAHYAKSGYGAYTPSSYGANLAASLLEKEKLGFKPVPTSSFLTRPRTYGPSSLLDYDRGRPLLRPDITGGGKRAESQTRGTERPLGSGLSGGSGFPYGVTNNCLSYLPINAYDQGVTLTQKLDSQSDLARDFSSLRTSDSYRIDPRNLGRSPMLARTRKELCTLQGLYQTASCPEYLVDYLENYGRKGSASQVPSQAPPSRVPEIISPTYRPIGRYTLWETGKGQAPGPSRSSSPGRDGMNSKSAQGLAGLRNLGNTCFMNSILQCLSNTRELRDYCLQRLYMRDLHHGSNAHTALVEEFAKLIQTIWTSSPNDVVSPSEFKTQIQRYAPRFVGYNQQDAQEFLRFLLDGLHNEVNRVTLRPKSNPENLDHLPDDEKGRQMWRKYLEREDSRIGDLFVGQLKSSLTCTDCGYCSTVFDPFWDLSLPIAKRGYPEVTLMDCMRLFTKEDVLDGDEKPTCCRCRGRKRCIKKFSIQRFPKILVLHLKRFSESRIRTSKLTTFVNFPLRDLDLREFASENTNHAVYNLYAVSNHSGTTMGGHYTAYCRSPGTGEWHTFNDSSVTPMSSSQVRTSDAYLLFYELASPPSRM
#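 Cell-free coupled assay: 10nM USP2 core preincubated 30min RT with compound in Tris-HCl pH 8.0/CaCl2/CHAPS buffer, then 25nM Ub-CHOP2 and 25nM reporter substrate; fluorescence (Ex 485/Em 531) read after 60min RT, normalized to NEM inhibition, concentration-response curves fitted.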
# Tb PFK inh-1 – T. brucei PFK enzyme inhibition; O15648; T. brucei PFK, ADP-Glo luminescence; Potency, µM (titrated, usually from 57.5 µM), for inactives: at the highest dose activity, negative = inhibition, most hits filed as inhibitors; 0.17% of 330,000 active;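 also: 0% = uninhibited 1x PFK enzyme wells and -100% = no-enzyme wells; nearly all actives have a fitted effect of over 60% in size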
#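 Activity is normalized to no-enzyme wells (full inhibition) and 1.25 nM enzyme wells (no inhibition). Reaction: 0.5 mM F6P, 0.1 mM ATP, 45 min RT, ADP-Glo luminescence; concentration-response curves fitted and classed by quality.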
# RGS4 inh – blocks human RGS4-accelerated GTP hydrolysis; Transcreener GDP fluorescence polarization, RGS4-accelerated GTP hydrolysis; Potency, µM (top dose mostly 114 µM), for the others: at the top dose activity change, negative = inhibition, usual class: inhibitors; 0.039% of 390,000 active; also: % is scaled to controls: 0 for no effect and ±100 for the full control effect; nearly all actives have a fitted effect of over 75% in size
#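 MLSMR compounds (23 nl, pin-transferred) preincubated 10 min at room temperature with a 500nM (2x) first reagent, then RGS4 at 900nM (2x) plus Transcreener GDP mix added; fluorescence polarization (620/688 nm) read before and after 90 min at 30 °C.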
# Tb PFK KinaseGlo – orthogonal confirmation of T. brucei phosphofructokinase inhibitors. shares compounds with Tb PFK inh-1. Tb PFK enzyme, ATP depletion, Kinase-Glo Plus luminescence. Potency, µM (doses to about 57.5 µM), without a hit: at the highest dose inhibition. 47% of 1,100 active; calls by dose curve; also: nearly all actives have a fitted effect of over 60% in size
# Tb PFK inh-2 – validation of T. brucei phosphofructokinase inhibitors; purified T. brucei PFK, ADP-Glo luminescence, 45 min; AID 504637; 41% of 1,100 active; shares compounds with Tb PFK inh-1; Potency, µM (highest dose often 57.5 µM), for the others: top-dose activity change, negative = inhibition, hits mostly inhibitors;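 also: plate controls were full PFK enzyme control for no effect and no enzyme control for full effect; nearly all actives have a fitted effect of over 60% in size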
# Numbers without * were called inactive; i = inactive; ? = inconclusive; nt = no result given; [ ] = another dose, or the depositor's remark. Shown are actives, neighbours in structure and some others; about 0.25% of the full set was active somewhere. Unless noted, calls follow the shape of the dose curve; as a rule, active = well fitted curve in the direction sought with a large enough effect; inconclusive = small, poorly fitted or top-dose-only effect, or another doubt; inactive = no such curve, though single readings can be large; an effect the other way counts as inactive or inconclusive. Potency is read from the fitted curve at half-maximal effect.
SMILES,Chronic BCR inh,PGK inhibitor,USP2a block,Tb PFK inh-1,RGS4 inh,Tb PFK KinaseGlo,Tb PFK inh-2
CC(=O)N(C1=C(Cl)C(=O)c2ccccc2C1=O)C1CCCCC1,?,-1%,0%,0.67µM*,-141%,0.38µM*,0.38µM*
NNC(=O)CNc1cccc(Cl)c1,-15%,-2%,10%,12µM*,-11%,24µM*,27µM*
O=C1OC(c2cccs2)=N/C1=C/c1ccc(-c2cccc(C(=O)O)c2)o1,0%,-22%,-5%,?,-10%,?,?
CC(=O)NS(=O)(=O)c1ccc(NC(=O)CSc2ccc(Cl)cc2)cc1,-1%,-7%,2%,30µM*,4%,13µM*,30µM*
CS(=O)(=O)N1CC(C(=O)NC2CC2)Oc2ccc(Cl)cc21 (stereo not drawn),-4%,-9%,2%,21µM*,10%,13µM*,24µM*
C=C(C)C(=O)Nc1cccc(C2=NOC3(C2)C[C@@H](C(N)=O)N(C(=O)/C(C)=C/C)C3)c1 (stereo partly drawn),1%,?,1%,3.4µM*,?,0.19µM*,0.17µM*
Cc1cccc(NCc2ccc([N+](=O)[O-])s2)c1,-5%,i,-2%,?,-9%,21µM*,?
COc1ccccc1C(=O)Nc1nnc(-c2ccccc2)s1,?,i,0%,-4%,3%,nt,nt
CCOc1cc(/C=C\[N+](=O)[O-])ccc1OCC(=O)Nc1ccccc1C,?,8%,-2%,?,-68%,-29%,?
Cc1ccc(S(=O)(=O)N2CCN(c3nc(-c4cccs4)nc4nc[nH]c34)CC2)cc1,nt,nt,nt,nt,-8%,nt,nt
CC(=O)NC1=NC(=O)/C(=C/c2cc(C)n(-c3cccc(C(=O)O)c3)c2C)S1,-1%,?,10%,?,-44%,?,?
O=C(Cc1ccc(F)cc1)N/N=C/c1ccc(-c2ccc(Cl)c(C(=O)O)c2)o1,-7%,i,-2%,?,-18%[56.9 µM],?,?
CN(C)/C=N/c1nc2c(ncn2C2CC(O)C(CO)O2)c(=O)[nH]1 (stereo not drawn),nt,nt,nt,nt,-9%,nt,nt
CCc1nnc(NS(=O)(=O)c2ccc(NC(=O)Nc3ccc(OC)cc3)cc2)s1,0%,-6%,-2%,?,-3%,nt,nt
NCCNc1ccc([N+](=O)[O-])cc1,11%,0%,4%,?,6%[56.9 µM],?,?
Nc1nc2ccccc2n1Cc1ccc(Cl)c(Cl)c1,-1%,11%,-5%,?,22%,13µM*,?
Cc1ccccc1NC(=O)CSc1ccsc1[N+](=O)[O-],-7%,?,1%,27µM*,-38%,11µM*,17µM*
O=C1Nc2cc(Cl)c(Cl)cc2N(O)N1c1ccc(Cl)c(Cl)c1,?,-7%[11.5 µM],-1%,13µM*,7%,11%,-15%
C=CCN1C(=O)N/C(=C/c2ccc(C)o2)C1=O,-5%,nt,8%,17µM*,?,17µM*,?
Cc1ccc(NC(=O)C(=O)NNC(=O)c2cccs2)cc1,?,1%,-2%,?,15%,-22%,?
O=C(NNS(=O)(=O)c1ccccc1F)c1cc(-c2ccccc2)n[nH]1,8%,-8%,1%,?,14%,-29%,?
O=C(CC(=O)Nc1cccnc1)Nc1cccnc1,0%,-5%,0%,0%,16%,nt,nt
Cc1ccc(CC(=O)NNC(=O)c2ccncc2)cc1C,4%,-2%,2%,?,?,13µM*,21µM*
O=C(CSc1nc(-c2ccccc2)nc2c1CCCC2)c1ccc(F)cc1,nt,-4%,nt,nt,0%,nt,nt
Cc1ccc(-n2sc3ccccc3c2=O)cc1S(=O)(=O)N1CCCCC1,?,i,-3%,13µM*,-107%,?,6.7µM*
SMILES,Chronic BCR inh,PGK inhibitor,USP2a block,Tb PFK inh-1,RGS4 inh,Tb PFK KinaseGlo,Tb PFK inh-2
C=C(C)C(=O)Nc1cccc(C2=NOC3(C2)C[C@@H](C(N)=O)N(C(=O)CC(c2ccccc2)c2ccccc2)C3)c1 (stereo partly drawn),-5%,8.9µM*,-5%,30µM*,4%,1.5µM*,?
O=C(Nc1ccc(F)cc1)c1cccc(N2CCCS2(=O)=O)c1,nt,-11%,nt,nt,-15%,nt,nt
O=C(O)CCN1C(=O)c2ccc(NC(=O)CCc3ccccc3)cc2C1=O,0%,-6%,0%,-6%,-9%,nt,nt
Nc1nc2ccccc2n1CCOc1ccc(F)cc1,1%,2%,2%,?,22%,13µM*,21µM*
CCOc1ccc(-n2ccnc2SCC(=O)Nc2cccc3ccccc23)cc1,nt,0%,nt,nt,-16%,nt,nt
COC(=O)NCc1ccc(Cl)c(Cl)c1,-5%,-8%,4%,21µM*,-28%,11µM*,30µM*
CS(=O)(=O)Nc1ccccc1C(=O)OCC(=O)N1CCC(c2ccccc2)=N1,?,i,-1%,?,-31%,?,?
CS(=O)(=O)N1CC(C(=O)NC2CCCC2)Oc2ccc(Cl)cc21 (stereo not drawn),4%,-2%,1%,19µM*,17%,9.5µM*,24µM*
CCC(/C=C1\Oc2ccc(OC)cc2N1C)=C\c1sc2ccccc2[n+]1CCCS(=O)(=O)[O-],nt,-15%,nt,nt,-52%,nt,nt
O=C(O)c1ccccc1NCc1cccs1,0%,-1%,1%,1%,18%,nt,nt
O=C(/C=C/c1ccc(O)c(O)c1)OC(Cc1ccc(O)c(O)c1)C(=O)O (stereo not drawn),4%,?,3%,2.7µM*,2%,3.4µM*,?
O=C(CSc1ccncc1)Nc1ccc(S(=O)(=O)Nc2nccs2)cc1,1%,-12%,2%,19µM*,8%,13µM*,27µM*
CCNC(=O)c1sc(=S)n(CC)c1N,-10%,i,-13%,-4%,?,nt,nt
O=C(Nc1ccc2c(c1)C(=O)NC2=O)c1ccccc1Cl,?,-8%,3%,?,-2%,12µM*,13µM*
CC(C)(CS(=O)(=O)[O-])NC(=O)CC[N+](C)(C)CCO,-2%,2.2µM*,7%,0.67µM*,-5%[11.4 µM],0.24µM*,0.43µM*
N#Cc1c(F)cccc1NCc1cccs1,?,-6%,0%,?,9%,?,?
COc1ccccc1N1CCN(C(=O)C(C)CS(=O)(=O)c2ccc3c(c2)NC(=O)CS3)CC1 (stereo not drawn),3%,?,2%,24µM*,6%,6µM*,?
CCCNS(=O)(=O)c1cc(-c2nnc3c4ccccc4c(C)nn23)ccc1OC,nt,-6%,nt,nt,-5%,nt,nt
Cc1nc(C)c(-c2ccc(SCC(=O)Nc3ccc(Cl)c(Cl)c3)nn2)s1,nt,-8%,nt,nt,-27%,nt,nt
CCN(CC)C(=O)CSc1nnc(CNc2ccc(F)cc2)o1,0%,-2%,2%,?,0%,nt,nt
NS(=O)(=O)c1ccc(N/N=C/c2ccc(O)c(O)c2O)c([N+](=O)[O-])c1,22%,-19%,-21%,?,?,?,?
O=C(COc1ccc2ccccc2c1)NNC(=O)c1cccs1,0%,i,1%,?,9%,-31%,?
